# Source: PubChem (National Center for Advancing Translational Sciences (NCATS))
# Compounds with a hit are over-represented: about 7.1% of the library has one in this group of screens.
# MCF10A rerep = inducers of DNA re-replication in MCF 10A breast cells; MCF 10A DNA re-replication, Hoechst nuclear intensity, 48 h; Potency, µM (doses to about 46.1 µM), without a hit: top-dose activity, positive = re-replication, most hits filed as activators; 350,000 tested, 2.9% active; AID 624296; also: % of control where 0% means no effect; nearly all actives have a fitted effect of over 50% in size
# p53 reactivation = restores transcriptional activity of mutant p53; 320,000 tested, 0.063% active; H1299 p53-A138V BP100-luciferase reporter, luminescence, 24 h; Potency, µM (series often up to 92.2 µM), for inactives: top-dose activity change, positive = activation, hits mostly activators; also: % of control where 0% means no effect; nearly all actives have a fitted effect of over 45% in size
#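 H1299 (p53-null), stable ts p53-A138V + BP100-Luc; 1000 cells/well, Opti-MEM/10% FBS; cpd 4 pt, 1:5; 24 h, 37 deg C, 5% CO2; detection reagent 10 min RT; luminescence.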
# SW480 rerep = induces DNA re-replication in SW480 colon adenocarcinoma cells; 340,000 tested, 1.8% active; SW480 DNA re-replication, Hoechst DNA content imaging, 48 h; Potency, µM (top dose mostly 46.1 µM), inactives show at the highest dose re-replication activation, hits mostly activators; AID 624297; also: % of control where 0% means no effect; nearly all actives have a fitted effect of over 55% in size
#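 Readout is total intensity of Hoechst-stained nuclei, excited at 405 nm and collected at 500-530 nm. Compound treatment lasted 48 hr at 37 C in 5% CO2 before staining.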
# AT treatment = candidate therapy for ataxia-telangiectasia; Potency, µM (series often up to 57.5 µM), inactives show top-dose activation, usual class: activators; AID 485349; 320,000 tested, 0.19% active; F2112 A-T fibroblasts, KAP-1 phosphorylation AlphaLISA; neocarzinostatin DNA damage 30 min before lysis; also: % of control where 0% means no effect; nearly all actives have a fitted effect of over 45% in size
#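 hTERT-immortalized A-T patient fibroblasts (F2112), 500 cells/well in OPTI-MEM, 1% FBS, got compounds for 60 min, then NCS for 30 min at 37C. Lysates were then assayed for phospho-KAP-1 by AlphaLISA (anti-pKAP1 donor, anti-KAP1 acceptor beads), 6 hr at 25C.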
# ELG1 genotoxic = genotoxicity induction in ELG1-luciferase HEK293T cells. HEK293T ELG1-luciferase reporter, luminescence, 16 h. Potency, µM (series often up to 46 µM), for the others: at the highest dose activity change, positive = activation, hits mostly activators. 330,000 tested, 1.3% active. AID 504466; also: % of control where 0% means no effect; nearly all actives have a fitted effect of over 60% in size
#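 Step 1: seed 2,000 HEK293T ELG1-luciferase cells per well. Step 2: add compound or DMSO, incubate 16 hr at 37 °C. Step 3: ONE-Glo, 30 min at room temperature, read luminescence.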
# ELG1 DNA repair = ELG1-dependent DNA repair inhibition; HEK293T ELG1-luciferase reporter, luminescence, 16 h; DNA damage induced by 5-fluorouridine; Potency, µM (top dose mostly 46.1 µM), inactives show at the highest dose activity change, negative = inhibition, usual class: inhibitors; 330,000 tested, 2.3% active; AID 504467; also: % is scaled to controls: 0 for no effect and ±100 for the full control effect; nearly all actives have a fitted effect of over 55% in size
#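 5-Fluorouridine DNA damage + compound/DMSO, 2,000 cells/well, 16 h, 37 °C/5% CO2. ONE-Glo, 30 min RT, luminescence. Readout = decrease in reporter signal.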
# * hit, by the source's call; ? = inconclusive; nt = no result given; [ ] = another dose, or the depositor's remark. Calls follow the shape of the dose curve; as a rule, active = well fitted curve in the direction sought with a large enough effect; inconclusive = small, poorly fitted or top-dose-only effect, or another doubt; inactive = no such curve, though single readings can be large; an effect the other way counts as inactive or inconclusive. Potency is read from the fitted curve at half-maximal effect.
SMILES,MCF10A rerep,p53 reactivation,SW480 rerep,AT treatment,ELG1 genotoxic,ELG1 DNA repair
COc1cc(/C=C/c2nc3ccccc3c(=O)[nH]2)cc(OC)c1OC,18µM*,7%,3.3µM*,10%,12%,35%
CCCNC(=S)N1CCN(C(c2ccccc2)c2ccccc2)CC1,8%,-2%,-5%,0%,-2%,2%
CN(C)/C=C/C(=O)c1ccc(F)cc1,18µM*,9%,-13%,12%,0%,16%
CCOc1ccc(C(=O)Nc2ccccc2N2CCOCC2)cc1,12%,1%,-1%,-8%,7%,18%
COc1cccc(COC(=O)C2CCN(C(=O)c3ccc(F)cc3)CC2)c1OC,1%,3%,-6%,7%,-3%,7%
CN(C)c1ccc(C=NNC(=O)c2cccc3ccccc23)c(Cl)c1,18%,nt,18µM*,nt,nt,nt
Cc1ccc2nc(-c3ccc(NC(=O)CSc4nc(N)cc(=O)[nH]4)cc3)sc2c1,10%,?,3.7µM*,6%,?,?
COc1ccc(C2/C=C\CN(C(=O)C3CCCC3)CC(=O)N2Cc2ccc(F)cc2)cc1 (configuration not stated),6%,1%,1%,14µM*,1%,2%
CS(=O)(=O)N(CC(=O)N1CCCC1)c1cccc(F)c1,?,11%,?,-5%,0%,6%
CCOc1ccc(CN(C)C(=O)CNC(=O)c2ccc3ccccc3c2)cc1OC,0%,-8%,-11%,0%,-3%,-3%
COc1cc(-c2ccc3c(=O)c4ccccc4sc3c2)cc(OC)c1OC,3.7µM*,4%,0.65µM*,0%,9%,11%
CN1CCN(C(CNC(=O)C(=O)Nc2ccc3c(c2)OCO3)c2ccc(F)cc2)CC1 (configuration not stated),23%,4%,-431%,-6%,-8%,1%
Nc1nonc1C(=O)NCCNC(=O)c1ccc(Cl)cc1,-4%,-4%,3%,1%,1%,2%
O=C1c2ccccc2-c2onc3ccc(NCc4ccco4)c1c23,-3%,13%,?,22µM*,-4%,1%
CC#CCOC(=O)c1c(C)nc2sc3c(c2c1N)CCC(O)C3 (configuration not stated),?,7%,-55%,-5%,16µM*,-11%
O=C(Cc1ccccc1)Nc1ccnn1C1CCN(Cc2nccs2)CC1,22%,1%,-9%,1%,-4%,4%
Cn1nc(C(F)(F)F)c(/C=N/OC(=O)c2ccccc2)c1SCc1ccc(Cl)cc1,?,3%,18%,-4%,-10%,?
Cc1ccc(NC(=O)CSCC(=O)Nc2cccc(S(=O)(=O)N3CCCCCC3)c2)cc1,?,-5%,6%,17%,0%,?
Cc1nn(-c2ccccc2)c(Cl)c1/C=N/NC(=O)OC(C)(C)C,?,?,-12%,-1%,9%,?
Cc1ccc(-n2c(N)c(-c3nc4ccccc4n3C)sc2=S)cc1,16%,?,-2%,-19%,-1%,?
N#CCCn1cc(C(=O)Nc2ccc(C(=O)O)cc2)c(-c2ccc([N+](=O)[O-])cc2)n1,1%,-5%,-11%,-2%,-2%,-15%
COc1ccc(NC(=O)c2cn(C)c(=O)c3cc(OC)c(OC)cc23)c(OC)c1,-9%,-7%,-5%,0%,-4%,-18%
N#Cc1ccc(CN2CCN(C(=O)CN3C(=O)NC4(CCCC4)C3=O)CC2)cc1,9%,-1%,-2%,1%,-4%,1%
S=c1[nH]nc(-c2cc(-c3ccccc3)n[nH]2)n1/N=C/c1cccc(Cl)c1,23µM*,0%,?,0%,6%,?
O=C(NC(=S)N1CCN(c2ccccc2)CC1)c1ccc(S(=O)(=O)N2CCOCC2)cc1,0%,0%,?,-7%,-5%,18µM*
SMILES,MCF10A rerep,p53 reactivation,SW480 rerep,AT treatment,ELG1 genotoxic,ELG1 DNA repair
NC(=O)c1c(NC(=O)c2ccco2)sc2c1CCC2,15%,?,?,nt,11µM*,?
Cc1ccc(S(=O)(=O)N(CC(=O)Nc2ccccc2)C(=O)N2CCN(C)CC2)cc1,-1%,0%,3%,9%,3%,8%
Cn1ccc(C(=O)Nc2ccc(Br)cc2Br)n1,30%,?,3%,nt,4.6µM*,?
COc1cc(OC)c(OC)cc1/C=C1\CC(C)C/C(=C\c2cc(OC)c(OC)cc2OC)C1=O (configuration not stated),16µM*,3%,?,-3%,-18%,7.3µM*
O=[N+]([O-])c1ccc(C=Nc2cccc3ccccc23)s1,21µM*,-10%,6.5µM*,13%,16%,1%
N/C(=N\OC(=O)c1ccco1)c1cccc([N+](=O)[O-])c1,-33%,-4%,-62%,6%[11.5 µM],?,?
Fc1ccccc1NC(=S)N/N=C/c1ccccc1Br,?,?,18µM*,5%,4.5µM*,?
COc1ccc(-c2cc(-c3ccc(OC)cc3)c(C#N)c(SC)n2)cc1,21µM*,11%,23%,3%,9%,21%
COc1ccc(CCN2CC(C(=O)OCC(=O)N(C)CC(=O)Nc3ccccc3Cl)CC2=O)cc1OC (configuration not stated),0%,nt,4%,nt,nt,nt
CNc1cc(C)c(C#N)c2nc3ccccc3n12,27%,nt,?,11%,-6%,-10%
CC(C)CN(C(=O)CC1CCCC1)c1c(N)n(Cc2ccccc2)c(=O)[nH]c1=O,-9%,2%,-56%,-1%,-3%,-4%
COc1ccc(C(=O)Nc2cccnc2Sc2ccc(Cl)cc2)cc1,-13%,9%,-1%[9.22 µM],4%,4%,?
Cc1ccc(S(=O)(=O)N(C)CCCC(=O)Nc2ccncc2)cc1,19%,-1%,-1%,3%,-18%,5.8µM*
N#CC1(Nc2ccc(S(N)(=O)=O)cc2)CCCC1,-1%,nt,14%,nt,nt,nt
FC(F)(F)c1nc(-c2cccs2)ncc1-c1nnnn1-c1ccc(Cl)cc1,6.5µM*,3%,6%,-5%,-15%,21µM*
COc1ccc2nc(C)cc(N/N=C/c3ccccc3)c2c1,23µM*,-6%,16µM*,-7%,4%,-9%
COc1cc(C2c3cc4c(cc3C(O[C@@H]3OC5COC(c6cccs6)OC5C(O)C3O)C3COC(=O)C23)OCO4)cc(OC)c1O (some centres not stated),?,nt,14%,nt,nt,nt
